± gives the standard deviation of the averaged measurements. The full ranking holds about 33,000 sequences; the median of “E-score (rank enrichment, -0.5 to 0.5)” is about -0.0043, and the highest 2% start at about 0.24. What follows is part of a selection rich in the highest values, with near analogues and random picks from the rest.
Tested on: 2Sp-muMax20 (muMax20 with two 2,6-bis(methyl)pyridine Cys staples)
Assay: PBM 8-mer E-score (E-score (rank enrichment, -0.5 to 0.5)); higher = stronger preferential binding
Method: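 Protein binding microarray (universal PBM chip covering all 10-mers in fixed probe flanks) with chemically synthesized human Max(13-93) bHLH-LZ analogs (not full-length Max) bearing noncanonical residues (hArg, Tha, Aib, Nle at 65) and aromatic Cys staples. Read-out per 8-mer (and its reverse complement): E-score (rank-based enrichment, -0.5 to 0.5) and Z-score of median probe intensity.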

Sequence | PBM 8-mer E-score
ACACTTCG | -0.0252 ± 0.098
ATGGAGGG | 0.168 ± 0.038
CGCAACCA | 0.0737 ± 0.021
ACCCCTCA | 0.158 ± 0.055
TAACTAGA | 0.216 ± 0.032
CTATAAAC | 0.0618 ± 0.024
GGAGCAAA | 0.0658 ± 0.024
CTCTCAAA | -0.015 ± 0.005
GGTGATCA | 0.0137 ± 0.0046
AATTAATG | 0.215 ± 0.028
GGGGAAGA | 0.0842 ± 0.0073
AACTTGTA | 0.0176 ± 0.02
AAATAGAC | 0.257 ± 0.0069
ACAAGCAC | -0.115 ± 0.13
ATCTAACG | 0.0512 ± 0.018
GATATATA | 0.204 ± 0.027
ATCCAAGA | -0.0976 ± 0.054
ACGTGCCG | 0.0769 ± 0.0064
ACACAAAA | 0.172 ± 0.045
AATATAAG | 0.249 ± 0.07
AGCGCGTC | -0.117 ± 0.097
TGCTGCAA | 0.0638 ± 0.096
CCCCACGC | 0.095 ± 0.036
AATTGTGT | 0.124 ± 0.015
TACAAGAA | 0.213 ± 0.018

Sequence | PBM 8-mer E-score
GTATTGAA | 0.132 ± 0.089
ATGTATTA | 0.21 ± 0.014
ATCCCCTA | 0.282 ± 0.019
AAATGTAT | 0.0866 ± 0.053
AATGATAA | 0.0232 ± 0.082
CATATAAA | 0.323 ± 0.008
CACGTGAG | 0.255 ± 0.005
AGTTGCAG | 0.122 ± 0.058
ACGTGTAG | 0.0238 ± 0.1
AGTGCAAA | -0.0314 ± 0.044
ATCCCCCA | -0.224 ± 0.14
CACCGATA | -0.0537 ± 0.018
GGCGTGCA | 0.11 ± 0.047
CTTAACAC | 0.164 ± 0.016
AGAGTCAA | -0.0327 ± 0.08
TGCCCAAA | -0.0856 ± 0.086
AAGATATA | 0.259 ± 0.022
ACATAAAA | 0.144 ± 0.037
ACAATACT | 0.204 ± 0.069
AGGGTGGA | -0.0107 ± 0.009
AACGCGCC | -0.0607 ± 0.047
ACTGAACT | 0.049 ± 0.03
CAGTTCGC | -0.0265 ± 0.073
ATTAATGG | 0.0949 ± 0.013
CAGCCCCC | -0.165 ± 0.099

Sequence | PBM 8-mer E-score
CCATATCA | 0.114 ± 0.071
ATAAAGCG | 0.0648 ± 0.005
ATGCAGTA | 0.0482 ± 0.088
CATACCTA | 0.0465 ± 0.0019
CATGCGTA | 0.291 ± 0.02
TCGTCCCA | 0.114 ± 0.012
GCCCACCA | 0.078 ± 0.038
GACGTGAA | -0.25 ± 0.025
TCGAGAAA | 0.0513 ± 0.046
GATAATTA | 0.196 ± 0.061
CGACAATA | 0.0335 ± 0.093
ATAACACA | 0.253 ± 0.075
ACCTCCCA | -0.071 ± 0.0025
CTGTCTAC | -0.085 ± 0.0076
AAATTGAT | 0.113 ± 0.046
AGTCTCGA | 0.0438 ± 0.016
AGTATAAA | 0.186 ± 0.048
AAAGTACC | 0.17 ± 0.02
GATGTACA | 0.165 ± 0.009
AGATATAC | 0.146 ± 0.046
TCCACCCA | 0.00246 ± 0.039
ACGGCTAA | -0.0509 ± 0.014
GGCGGGAA | 0.0758 ± 0.012
ACTATATA | 0.254 ± 0.018
CTGCAACC | -0.145 ± 0.031

Sequence | PBM 8-mer E-score
GCCCCTCC | 0.237 ± 0.036
AATTGGGG | 0.228 ± 0.06
ATCGAGAC | -0.161 ± 0.025
ATTAATGA | 0.276 ± 0.074
CTCCATAA | 0.0393 ± 0.028
TACGTGCA | 0.105 ± 0.013
AAAAGCTA | 0.141 ± 0.049
ACTAAATC | -0.0199 ± 0.085
GCTTTTAA | -0.0089 ± 0.0068
ATTTGTTC | 0.106 ± 0.018
CCGTGACG | -0.127 ± 0.12
CCGAATAA | 0.0378 ± 0.031
ACGCACAA | 0.0234 ± 0.071
GGGGGGGA | -0.1747 ± 0.00091
GGCGGGGA | 0.327 ± 0.0043
AAACAGAC | 0.143 ± 0.097
CTTTCAAA | 0.236 ± 0.026
AATTGCCG | -0.00487 ± 0.03
ACCAAGGG | -0.132 ± 0.035
GAATAATA | 0.0134 ± 0.025
CCGCCGCC | -0.00332 ± 0.019
ACTATGAC | 0.0953 ± 0.0015
ATAACAAT | 0.244 ± 0.022
AGAATTTA | 0.284 ± 0.096
AGTATACT | 0.287 ± 0.014

Sequence | PBM 8-mer E-score
CCATGGGG | -0.0568 ± 0.073
CCTCAAAG | -0.168 ± 0.0062
CCATCGAC | -0.131 ± 0.028
CACGCGAC | 0.277 ± 0.013
CGTATGCC | -0.0525 ± 0.034
CAGCGTCC | -0.107 ± 0.044
GAGCTTAC | 0.0525 ± 0.066
CGGCGGGA | -0.183 ± 0.048
AATACTTA | 0.05682 ± 0.00026
GTAATATA | 0.255 ± 0.07
CATACGTC | 0.0118 ± 0.0042
GGTTGCAA | 0.0477 ± 0.016
AGCCACGG | -0.2315 ± 0.00033
CTTACTAC | 0.122 ± 0.0036
GACTATAC | 0.141 ± 0.068
ACGCGCGG | 0.156 ± 0.098
CGAGTAAC | -0.108 ± 0.036
ACATGGGA | 0.162 ± 0.035
CACTGTGC | -0.123 ± 0.011
AGGGCGGG | 0.311 ± 0.011
CCCGTGAC | -0.0332 ± 0.029
ATTGAAGA | 0.237 ± 0.023
ACGAACTA | -0.0202 ± 0.1
AGGAACAT | -0.135 ± 0.031
CCTGGCTC | -0.193 ± 0.028

Sequence | PBM 8-mer E-score
ATACGTAC | 0.185 ± 0.07
ACATATCA | 0.299 ± 0.0056
CAATGGCG | 0.02 ± 0.0014
GGGAATGA | 0.26 ± 0.057
CTCCCCTA | 0.106 ± 0.087
CTTTCCGA | -0.294 ± 0.038
CATAAAAG | -0.0196 ± 0.1
ATATCTTC | 0.294 ± 0.022
AGGACTCA | 0.0578 ± 0.11
CAATATAA | 0.152 ± 0.1
GTAGAATA | 0.253 ± 0.0027
CATTCCTA | 0.0858 ± 0.042
CGGATCAA | -0.188 ± 0.075
ACTGAGAT | 0.0783 ± 0.12
ATCCCCAT | 0.104 ± 0.064
ACGTCCAT | -0.0323 ± 0.032
CTGTATCA | -0.0346 ± 0.018
CTTTTGTA | 0.0481 ± 0.15
TCACACAA | 0.238 ± 0.017
TAGACCCA | 0.282 ± 0.061
CGGCTCAG | -0.245 ± 0.011
GACAATAA | 0.188 ± 0.0055
ATATTAAT | 0.318 ± 0.08
GACGTGGA | 0.055 ± 0.0074
ATAACGTG | 0.293 ± 0.018

Sequence | PBM 8-mer E-score
AATATGGT | 0.0878 ± 0.052
CCGAAACG | -0.122 ± 0.032
GGCACTGA | -0.138 ± 0.064
GAACGTGA | -0.0484 ± 0.032
AATTAAGA | 0.214 ± 0.0075
AGGTATCG | -0.0734 ± 0.073
CGATAAGC | -0.0518 ± 0.16
CGCGGGAA | 0.0597 ± 0.013
GGCGCGCC | -0.0216 ± 0.12
ATTAGAAA | -0.0714 ± 0.083
GGGTGGGA | 0.297 ± 0.0041
AACTACTA | 0.144 ± 0.025
GCATGTGA | 0.183 ± 0.082
ATTAACAA | 0.161 ± 0.042
ATTACTAC | 0.256 ± 0.011
ATACTTGG | 0.0935 ± 0.004
TCATCTAA | 0.00256 ± 0.03
ACGTGGCA | 0.217 ± 0.094
AGGTATCA | 0.238 ± 0.043
CGTGGGGA | 0.1018 ± 0.00016
CAACTCGA | -0.0837 ± 0.0059
ATCTGTTC | 0.11 ± 0.068
